High-throughput results as filed in PubChem BioAssay.
GDH-TPI counter: counter-screen for M. tuberculosis FBA inhibitors: GDH-TPI coupled enzymes | GDH-TPI coupled enzyme counterscreen, NADH absorbance | inhibition, % at 4.8 µM | actives 1.2% (n = 360,000) | AID 588335; in the data active = inhibition above about 30%;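 note: 0% = DMSO wells and 100% = wells lacking the enzyme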
Anthrax LF prot: anthrax lethal factor protease inhibition; inhibition, % at 10 µM; actives 0.12% (n = 360,000); multiplex microsphere protease cleavage assay, LF; AID 588501; P15917; note: plate controls were buffer without enzyme for full effect and enzyme alone for no effect
BoNT A protease: inhibitors of Botulinum neurotoxin A light chain protease; multiplex microsphere protease substrate cleavage, flow cytometry; inhibition, % at 10 µM; actives 0.17% (n = 360,000); AID 588499; note: plate controls were buffer without enzyme for full effect and enzyme alone for no effect
FBA Mtb inh: Mtb fructose-bisphosphate aldolase inhibition | P9WQA3 | purified M. tuberculosis FBA, fluorescence read-out | inhibition, % at 1 µM | actives 2.3% (n = 360,000); in the data active = inhibition above about 27%;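 note: 0% = vehicle and 100% = reference inhibitor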
Target sequence (P9WQA3 whole entry, looked up): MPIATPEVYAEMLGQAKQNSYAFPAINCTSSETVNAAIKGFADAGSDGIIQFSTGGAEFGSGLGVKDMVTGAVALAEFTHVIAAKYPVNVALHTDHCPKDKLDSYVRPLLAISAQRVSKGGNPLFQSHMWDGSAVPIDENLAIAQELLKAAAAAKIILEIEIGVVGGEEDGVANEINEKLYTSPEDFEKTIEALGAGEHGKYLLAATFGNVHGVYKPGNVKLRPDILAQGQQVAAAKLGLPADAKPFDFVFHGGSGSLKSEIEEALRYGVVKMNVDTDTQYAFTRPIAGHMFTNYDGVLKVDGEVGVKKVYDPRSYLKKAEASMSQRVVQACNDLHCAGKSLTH
Bead autofluor: compound fluorescence in toxin protease inhibitor counterscreen | fluorescence intensity (no concentration beside the values) | AID 624483 | actives 3.1% (n = 360,000) | compound autofluorescence counterscreen, microsphere flow cytometry; active compounds read high; in the data active = fluorescence intensity above about 16000; inconclusive = no clear call, values can overlap the other calls
BoNT F protease: blocks Botulinum neurotoxin F light chain protease; Multiplex microsphere protease cleavage assay, flow cytometry; inhibition, % at 10 µM; actives 0.22% (n = 360,000); AID 588497; in the data active = inhibition above about 35%, passing the limit was not always enough; inconclusive = no clear call, values can overlap the other calls; note: plate controls were buffer without enzyme for full effect and enzyme alone for no effect
Numbers without * were called inactive. The list is not random: actives were taken first. Their share in the collection is about 6.6%. Cut-off read from the data, not from the text of the source, unless noted: active = inhibition above about 30%; inconclusive = no clear call, values can overlap the other calls; inactive = below that.

C[C@H](CO)N1C[C@H](C)[C@@H](CN(C)C(=O)Nc2ccc(C(F)(F)F)cc2)Oc2ccc(NC(=O)Cc3ccccc3)cc2C1=O was read as GDH-TPI counter 6, Anthrax LF prot 0, BoNT A protease -1, FBA Mtb inh -2, Bead autofluor 4648 and BoNT F protease -3.
Cn1c(SCc2ccccc2)nnc1-c1ccncc1 was read as GDH-TPI counter -11, Anthrax LF prot 3, BoNT A protease inconclusive, FBA Mtb inh -3, Bead autofluor 24601* and BoNT F protease -1.
Screening CCN(CC)S(=O)(=O)c1ccc(C(=O)N2CCN(C(=O)c3ccco3)CC2)cc1 returned GDH-TPI counter -3, Anthrax LF prot 1, BoNT A protease 0, FBA Mtb inh -2, Bead autofluor 5175 and BoNT F protease -1.
COc1ccc(N2CCN(Cc3nc(N)nc(Nc4ccc(C)c(Cl)c4)n3)CC2)cc1 was read as GDH-TPI counter -7, Anthrax LF prot -5, BoNT A protease -1, FBA Mtb inh -1, Bead autofluor 21102* and BoNT F protease -2.
`N#CCC(CNc1ncc(C(F)(F)F)cc1Cl)OC(=O)c1ccc(Cl)cc1Cl` (configuration not stated) gave GDH-TPI counter -4, Anthrax LF prot -3, BoNT A protease 0, FBA Mtb inh -3, Bead autofluor 7962 and BoNT F protease 0.
Screening O=C(O)c1cc2nccc(-c3ccc(F)cc3)n2n1 returned GDH-TPI counter 12, Anthrax LF prot -3, BoNT A protease 0, FBA Mtb inh -2, Bead autofluor 4035 and BoNT F protease 0.
For Cc1ccc(-c2cc(-c3ccccc3)nc(Cl)n2)cc1 the results were GDH-TPI counter 2, Anthrax LF prot -4, BoNT A protease -1, FBA Mtb inh 5, Bead autofluor 7259 and BoNT F protease -10.
CN(C)CCN(C(=O)c1ccccc1Cl)c1nc2c(Cl)cccc2s1 was read as GDH-TPI counter 1, Anthrax LF prot -6, BoNT A protease -1, FBA Mtb inh 2, Bead autofluor 7652 and BoNT F protease -14.
Screening CC(=O)Oc1ccccc1/C=C/c1ccc2ccccc2[n+]1C returned GDH-TPI counter 31*, Anthrax LF prot 6, BoNT A protease -4, FBA Mtb inh 2, Bead autofluor 3228 and BoNT F protease -22.
Screening CCOc1ccc(-c2c[n+](=O)c3c(n2[O-])CCCC3)c(OCC)c1 returned GDH-TPI counter 8, Anthrax LF prot 0, BoNT A protease -1, FBA Mtb inh 0, Bead autofluor 19889* and BoNT F protease -6.
`O=C(NCn1cnccc1=O)c1ccccc1` gave GDH-TPI counter 2, Anthrax LF prot -4, BoNT A protease 0, FBA Mtb inh -1, Bead autofluor 23239* and BoNT F protease 0.
Screening Cc1nn(C(=O)c2cccnc2)c(C)c1Sc1ccccc1 returned GDH-TPI counter 2, Anthrax LF prot -4, BoNT A protease -3, FBA Mtb inh -2, Bead autofluor 4274 and BoNT F protease -11.
O=C(NCCCN1CCCC1)c1ccc(CS(=O)(=O)c2ccc(Br)cc2)o1 was read as GDH-TPI counter 11, Anthrax LF prot -11, BoNT A protease -1, FBA Mtb inh 0, Bead autofluor 6417 and BoNT F protease -7.
Screening N#CC1(Nc2cccc(Cl)c2)CCCC1 returned GDH-TPI counter -3, Anthrax LF prot -7, BoNT A protease 0, FBA Mtb inh -1, Bead autofluor 4072 and BoNT F protease 8.
`Cc1ccc(N(CC(=O)NCC2CCCO2)S(=O)(=O)c2ccc(Cl)cc2)cc1C` (configuration not stated) gave GDH-TPI counter -1, Anthrax LF prot -2, BoNT A protease -2, FBA Mtb inh -2, Bead autofluor 5621 and BoNT F protease 0.
Screening C/C=C/c1ccc(OCCSc2nc(C)cc(=O)[nH]2)c(OC)c1 returned GDH-TPI counter 0, Anthrax LF prot -1, BoNT A protease -6, FBA Mtb inh 1, Bead autofluor 17582* and BoNT F protease -9.
CCN1C(=O)C(O)(CC(=O)/C=C/C=C/c2ccccc2)c2ccccc21 (configuration not stated) was read as GDH-TPI counter 41*, Anthrax LF prot -2, BoNT A protease -1, FBA Mtb inh -1, Bead autofluor 3410 and BoNT F protease -32.
Screening Cc1cc(C(=O)O)ccc1-c1ccc(CO)o1 returned GDH-TPI counter 6, Anthrax LF prot -6, BoNT A protease 0, FBA Mtb inh 161*, Bead autofluor 3304 and BoNT F protease -7.
`CCOc1ccc2ccccc2c1C1NC(=O)NC(C)=C1C(=O)OCCOC` (configuration not stated) gave GDH-TPI counter 1, Anthrax LF prot 0, BoNT A protease 0, FBA Mtb inh -2, Bead autofluor 3887 and BoNT F protease 1.
CC1(C)C(=O)OC(c2cccs2)C(C)(C)C1=O (configuration not stated) was read as GDH-TPI counter -17, Anthrax LF prot -5, BoNT A protease 0, FBA Mtb inh -5, Bead autofluor 19729* and BoNT F protease 0.
For O=C(N/N=C/c1cccc(Cl)c1Cl)Nc1ccccc1 the results were GDH-TPI counter 5, Anthrax LF prot -4, BoNT A protease 0, FBA Mtb inh -2, Bead autofluor 11180 and BoNT F protease 4.
`O=C(c1cccc(S(=O)(=O)N2CCCC2)c1)N1CCCC(C(F)(F)F)C1` (configuration not stated) gave GDH-TPI counter -9, Anthrax LF prot -3, BoNT A protease 0, FBA Mtb inh 0, Bead autofluor 6744 and BoNT F protease -9.
O=C(O)c1ccc(CSc2nnc(Cc3ccccc3)o2)cc1 was read as GDH-TPI counter 12, Anthrax LF prot -5, BoNT A protease -3, FBA Mtb inh -1, Bead autofluor 16912* and BoNT F protease -2.
Cc1nn(-c2ccccc2)c2sc(C(=O)N3CCc4ccccc4C3)cc12 was read as GDH-TPI counter 5, Anthrax LF prot 0, BoNT A protease 0, FBA Mtb inh 1, Bead autofluor 5294 and BoNT F protease -2.
For Cc1ccc(C)c(C(=O)COC(=O)c2ccccc2N2C(=O)C3C4CCC(C4)C3C2=O)c1 (configuration not stated) the results were GDH-TPI counter -3, Anthrax LF prot -1, BoNT A protease inconclusive, FBA Mtb inh 0, Bead autofluor 20251* and BoNT F protease 0.
`Cn1c(=O)oc2cc(S(=O)(=O)Nc3cccc(C(=O)O)c3)ccc21` gave GDH-TPI counter -8, Anthrax LF prot -5, BoNT A protease 0, FBA Mtb inh 2, Bead autofluor 19703* and BoNT F protease -4.
`COc1ccccc1/C=C/C=N/NC(=O)CCn1cnc2ccccc21` gave GDH-TPI counter 33*, Anthrax LF prot -10, BoNT A protease 4, FBA Mtb inh 0, Bead autofluor 4153 and BoNT F protease inconclusive.
